Screens: PubChem, National Center for Advancing Translational Sciences (NCATS)
DT40 TDP1 CPT: growth inhibition of DT40 Tdp1-/-;hTDP1 cells with camptothecin (screen for TDP1 inhibitors) | Potency, µM (doses to about 46.2 µM), usual class: inhibitors | chicken DT40 Tdp1-/-;hTDP1 cells + 20 nM CPT, ATP luminescence, 48 h | 12% of 420,000 active; note: nearly all actives have a fitted effect of over 55% in size
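Chicken DT40 Tdp1-/- cells complemented with human TDP1, 400 cells/well, exposed to compounds plus 20 nM camptothecin for at least 48 h at 37 C; viability read as ATP content by CellTiter-Glo luminescence.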
DT40 TDP1 no CPT: qHTS for Inhibitors of human tyrosyl-DNA phosphodiesterase 1 (TDP1): qHTS in cells in absence of CPT | DT40 Tdp1-/- hTDP1 cells, no CPT, ATP luminescence, 48 h | Potency, µM (titrated, usually from 46.2 µM), usual class: inhibitors | 15% of 420,000 active | AID 686978, 2013; note: nearly all actives have a fitted effect of over 55% in size
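Stably hTDP1-transfected Tdp1-null chicken DT40 cells were treated with library compounds minus camptothecin and grown for at least 48 hr at 37 °C, after which cellular ATP was quantified by luminescence.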
TGFb SMAD3 inh: inhibitors of TGF-b signaling; 1.2% of 410,000 active; HepG2 CAGA-GFP TGF-b/SMAD3 reporter, GFP fluorescence, 18 h; TGF-beta stimulated, 500 pg/mL final; Potency, µM (highest dose often 46.1 µM), usual class: inhibitors; note: nearly all actives have a fitted effect of over 65% in size
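Inhibition was scored as loss of TGF-beta-induced (500 pg/mL final, 18 hours, 37 degrees C) GFP in HEPG2 cells carrying a CAGA-GFP reporter, in DMEM with 1% FBS. Well GFP was summed per cell; Activity was normalised to unstimulated and stimulated DMSO wells, then concentration-response fitting.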
ATXN viability: viability counter-screen for ATXN expression inhibitors; S2 cells (HEK-293 line with an ATXN2-luciferase reporter) viability, CellTiter-Fluor protease fluorescence, 24 h; Potency, µM (highest dose often 56.7 µM), usual class: cytotoxic; 0.49% of 400,000 active; AID 651635; note: nearly all actives have a fitted effect of over 40% in size
ATXN2 expr inh: reduces ATXN2 reporter expression in HEK-293 cells; HEK-293 ATXN2-luciferase reporter, luminescence, 24 h; Potency, µM (titrated, usually from 57 µM), most hits filed as inhibitors; 0.72% of 360,000 active; AID 1745845; note: nearly all actives have a fitted effect of over 55% in size
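ATXN2-luciferase reporter cells (luciferase flanked by upstream and downstream ATXN2 gene portions) were treated 24 h at 37 °C with compounds at up to 57 uM. SteadyGlo luminescence gave expression; GF-AFC fluorescence gave viability.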
HepG2 tox: kills HepG2 cells in TGF-b inhibitor counter-screen | AID 588856 | Potency, µM (highest dose often 46.1 µM), usual class: cytotoxic | 0.76% of 410,000 active | HepG2 CAGA-GFP viability, ATP luminescence, 18 h
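HepG2 CAGA-GFP cells (1000/well, DMEM with 1% FBS) received compound, then TGF-beta at 500 pg/mL final, and were incubated 18 hours at 37 degrees C. Viability was read by CellTiter-Glo luminescence. Media-only wells were set as complete cell-killing and DMSO as no toxicity.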
A number is an active result; n = inactive; u = inconclusive; x = no result given; [ ] = dose if it differs, or a comment. A selection: hits, their analogues and other compounds. The true share with any hit is near 17%. Calls come from the whole dose curve; as a rule, active = well fitted curve in the direction sought with a large enough effect; inconclusive = small, poorly fitted or top-dose-only effect, or another doubt; inactive = no such curve, though single readings can be large; an effect the other way counts as inactive or inconclusive.

SMILES	DT40 TDP1 CPT	DT40 TDP1 no CPT	TGFb SMAD3 inh	ATXN viability	ATXN2 expr inh	HepG2 tox
Cc1ccc2nc(Nc3ccccc3)c(/C=N/O)c(=O)n2c1	2.6µM	6.5µM	n	n	n	n
Cc1ccc(NC(=S)NC(=O)c2cccs2)cc1F	n	7.3µM	n	n	n	n
C/C(CC(=O)NC1CCCC1)=N\NC(=O)Cc1csc(N)n1	u	n	n	n	n	n
CNC(=O)NC(=O)C(C)OC(=O)c1oc2ccccc2c1CSc1ccc(Cl)cc1 (stereo not drawn)	u	21µM	n	n	n	n
Cc1cc(=O)n(CC(=O)NCCN2CCOCC2)c2c1c(C)nn2-c1ccccc1	n	n	n	n	n	n
Cc1ccc(-n2c(SCC(N)=O)nc3c([nH]c4ccccc43)c2=O)cc1	15µM	26µM	n	u	n	n
CC(=O)Nc1ccc(NC(=O)CSc2nc(N)c(NC(=O)c3ccco3)c(=O)[nH]2)cc1	u	u	n	n	n	n
Cc1cc2oc(=O)cc(CN(C)Cc3cccc(F)c3)c2cc1C	u	n	n	n	n	n
Cc1cc(Cl)ccc1OCc1cn2cccnc2n1	n	n	u	n	n	n
O=C(COc1ccc(F)cc1)NNC(=O)c1cc2ccccc2oc1=O	n	n	n	n	n	n
CCN(c1ccccc1)c1ncnc2c1cnn2-c1ccccc1	u	u	n	n	n	n
O=C(Cn1cc([N+](=O)[O-])ccc1=O)N1CCc2ccccc2C1	n	n	n	n	x	n
Clc1nc(CN2CCCCC2)nc2sc3c(c12)CCC3	u	18.4µM	n	n	n	n
CC(C)C[C@H](NC(=O)[C@H](CCCCN)NC(=O)[C@H](CCCNC(=N)N)NC(=O)[C@H](C)NC(=O)[C@H](CO)NC(=O)[C@H](CCCCN)NC(=O)[C@H](CCCNC(=N)N)NC(=O)[C@H](C)NC(=O)CNC(=O)[C@@H](NC(=O)[C@H](Cc1ccccc1)NC(=O)CNC(=O)CNC(=O)[C@@H](N)Cc1ccccc1)[C@H](C)O)C(=O)N[C@@H](C)C(=O)N[C@@H](CC(N)=O)C(=O)N[C@@H](CCC(N)=O)C(=O)O	n[4.12 µM]	n[4.12 µM]	x	x	x	x
COc1cc(CN2CCN(Cc3ccccc3C(F)(F)F)CC2)cc(OC)c1OC	u	25.9µM	n	u	n	n
CCN(CC)CCCCNc1ncc2cc(-c3cc(OC)cc(OC)c3)c(NC(=O)NC(C)(C)C)nc2n1	u	u	u	8.9µM	u	14µM
COc1cccc(CNC(=O)CCCCCNC(=O)N2CCn3c2nc2ccccc23)c1	16.4µM	n	n	n	n	n
COc1cccc(Nc2ncnc3ccc(Br)cc23)c1	u	21µM	n	n	x	n
COc1ccc(CN2CCN(Cc3ccc(C(F)(F)F)cc3)CC2)c(OC)c1	20.6µM	14.6µM	u	u	x	n
CC(=O)c1cccc(NC(=O)C2Cc3c(-c4cccc(C(N)=O)c4)ccnc3O2)c1 (stereo not drawn)	16.4µM	16.4µM	n	n	n	n
COc1cc(-c2ccc(C(F)(F)F)cn2)cc2c1OCCN(S(=O)(=O)C[C@]13CC[C@H](CC1=O)C3(C)C)C2	n[9.04 µM]	n	x	n	x	x
COc1ccc(/C=N\NC(=O)c2ccccc2Br)cc1COc1ccccc1	u	u	u	u	u	n
C[C@H]1CN([C@@H](C)CO)C(=O)c2cc(Br)cnc2O[C@@H]1CN(C)C(=O)C1CCC1	n	u	n	n	n	n
COc1cccc(C(C)(O)c2nc(-c3cccc(C(=O)O)c3)cs2)c1 (stereo not drawn)	n	n	n	n	n	n
[O-][n+]1c2ccccc2c2n1CCN1CCOC21c1ccc(Cl)cc1 (stereo not drawn)	2.06µM	7.31µM	n	n	n	n
SMILES	DT40 TDP1 CPT	DT40 TDP1 no CPT	TGFb SMAD3 inh	ATXN viability	ATXN2 expr inh	HepG2 tox
CN(C)c1ccc(/C=C2\CCCCC2=O)cc1	20µM	u	n	n	n	n
CCc1ccc2oc(C(=O)Nc3nc(-c4ccccc4)ns3)c(C)c2c1	n	n	n	x	x	n
COc1cc(C(=O)OCC(=O)Nc2ccc(N3CCOCC3)cc2)ccc1OCC(C)C	n	u	n	n	n	n
CCn1c(-c2ccccc2F)nc2cc(C(=O)NCC3CCOCC3)cc(NC(C)=O)c21	n[9.04 µM]	n	x	n	x	x
O=C1CC(C(=O)Nc2ccc(Cl)cc2[N+](=O)[O-])C2(CCCCC2)O1 (stereo not drawn)	n	n	n	n	n	n
Cc1cccc(OCc2n[nH]c(=S)n2-c2ccccc2)c1	n	n	n	n	n	n
C=CCn1c(=NC(=O)c2cccs2)sc2cccc(OC)c21	u	16µM	u	n	n	n
CCOC(=O)c1c(NC(=O)c2cc(=O)c3cc(Cl)ccc3o2)sc(C)c1C	n	n	n	n	n	n
CC(C)c1ccc(NC(=O)Nc2nc(C(N)c3ccccc3Cl)cs2)cc1 (stereo not drawn)	13µM	10.3µM	u	x	u	n
O=C(NC(=S)NNC(=O)c1ccccc1O)c1ccco1	20.6µM	18.4µM	n	n	n	n
COc1ccc(NC(=S)N(CCCN2CCCC2)Cc2cccs2)cc1	n	n	n	n	n	n
COc1cnc(-c2ccccn2)nc1Oc1c(C)cccc1C	3.3µM	3.3µM	n	n	u	n
O=C(C[n+]1cccc(C(=O)Nc2ccccc2)c1)c1ccc(Cl)cc1	u	16µM	x	n	n	x
CCCCc1nc(C(N)=O)c2[nH]c(=O)n(-c3ccc(OCC)cc3)c2n1	n	n	n	n	x	n
COc1ccc2cc3c(N)c(C(=O)N4CCCC4)sc3nc2c1	u	20.6µM	u	n	n	n
Cn1ccsc1=NC(=O)c1ccc(S(C)(=O)=O)c([N+](=O)[O-])c1	4.6µM	4.6µM	u	u	n	n
CCOc1ccc(CCNc2ncnc3onc(C)c23)cc1OCC	2.91µM	2.06µM	n	n	n	n
CCOC(=O)C1CCN(C(=O)c2ccc3nc(-c4ccc(OC)cc4)c(-c4ccc(OC)cc4)nc3c2)CC1	u	u	n	n	n	n
Cc1ccc(NC(=S)NC(=O)C2CCCC2)c(Br)c1	n	u	u	n	n	n
Cc1ccc(CN2CC(C(=O)Nc3ncc(C)s3)CC2=O)cc1 (stereo not drawn)	n	n	u	n	15.8µM	n
COc1ccc2[nH]c(=O)c(CN(C(=O)C(C)C)c3ccccc3OC)cc2c1	u	u	n	n	n	n
